The source of these data is PubChem BioAssay (NCATS).

Activity calls are given as the source filed them. No rule for the calls is given here. A value given as a limit tells only on which side of the number the result lay.
Potency is read from the fitted curve at half-maximal effect.

In the assay the test system is HIV-1 nucleocapsid protein NCp7 (binding to TG oligonucleotide). Briefly: HIV Nucleocapsid (AID 346).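 Also: potency is for inhibitors that block NC binding and lower polarization.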 The settings on record: HIV-1 NC / fluorescein-TGTGTGTG probe, fluorescence polarization. The gist of the method:
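Inhibition of nucleocapsid binding to single-stranded 5'-TGTGTGTG probe (10 nM) was measured by fluorescence polarization after 1 hr at room temperature with 100 nM protein under high-salt, zinc-containing, reducing conditions.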
A general note: Fluorescence polarisation rises when a labelled molecule tumbles more slowly, as on binding a larger partner.
Turning to `Cc1noc(C)c1-c1cc(N(C)Cc2ccco2)ncn1`, the Potency was > 20 µM (inactive).
`COc1ncc2nc(C)c(=O)n(CCC#N)c2n1`: the Potency is > 20 µM (inactive).
As for `O=c1c(-c2cccs2)nc2cnc(N3CCNCC3)nc2n1Cc1cccs1`, the figure is > 20 µM (inactive); as for `COc1ccccc1CN1CCC2(CC1)CCN(C(=O)c1cccc(F)c1)CC2`, > 20 µM (inactive); as for `CNc1cc(-c2ccccc2CN(C)C)ncn1`, > 20 µM (inactive).
As to `COc1cccc(Nc2ncc3nc(CCc4ccccc4)c(=O)n(C4CC4)c3n2)c1`, the Potency is > 4 µM (inactive).
As for `CS(=O)(=O)N1CCC2(CCCN(c3ccncc3)C2)CC1`, the figure is > 20 µM (inactive); as for `COc1cccc(Cn2c(=O)c(-c3ccccc3)nc3cnc(OC)nc32)c1`, > 20 µM (inactive); as for `COc1ccc(Oc2ncc3nc(-c4ccccc4)c(=O)n(Cc4cccs4)c3n2)cc1`, > 20 µM (inactive).
For `COC(=O)N1CCC2(CC1)CN(c1ccccc1)C2`, the Potency is > 20 µM (inactive).
The same measure for `COc1cccc(-c2cncnc2N(C)Cc2ccco2)c1`: > 20 µM (inactive).
As for `O=C(c1cccc(F)c1)N1CCC2(CCN(Cc3ccccc3)CC2)CC1`, the figure is > 20 µM (inactive).
For the compound `Cc1nc2cncnc2n(Cc2ccccc2)c1=O`, the Potency was > 20 µM (inactive).
For the compound `O=C(c1cc(C(F)(F)F)cc(C(F)(F)F)c1)N1CCC[C@@]2(CCN(c3ncccn3)C2)C1`, the Potency is > 20 µM (inactive).
Turning to `COc1cccc(Cn2c(=O)c(-c3cc(F)cc(F)c3)nc3cnc(N4CCNCC4)nc32)c1`, the Potency is > 20 µM (inactive).
The same measure for `COc1ccc(C(=O)N2CCC3(CCCN(Cc4cc(C(F)(F)F)cc(C(F)(F)F)c4)C3)CC2)cc1`: > 4 µM (inactive); for `COc1ccccc1-c1nc(N2CCN(C)CC2)c2ccccc2n1`: > 20 µM (inactive); for `O=C(c1cccc(F)c1)N1CCC2(CC1)CCN(c1ccccn1)CC2`: > 20 µM (inactive).
Consider `O=c1c(CCc2ccccc2)nc2cnc(N3CCNCC3)nc2n1Cc1ccc(F)cc1`, for which the Potency is > 20 µM (inactive).
The same measure for `CC(C)NC(=O)N1CC[C@@]2(CCCN(C(=O)c3cc(C(F)(F)F)cc(C(F)(F)F)c3)C2)C1`: > 20 µM (inactive); for `Cc1nc2cnc(N(C)C)nc2n(C)c1=O`: > 20 µM (inactive); for `N#CCCn1c(=O)c(-c2cccs2)nc2cnc(Oc3cccc(Cl)c3)nc21`: > 4 µM (inactive).
As for `Cc1cnc(CNc2ncncc2-c2ccccc2C)cn1`, the figure is > 20 µM (inactive); as for `COCCn1c(=O)c(-c2cccs2)nc2cnc(N3CCOCC3)nc21`, > 20 µM (inactive).
As for `N#Cc1cccc(NC(=O)N2CC[C@@]3(CCCN(C(=O)c4ccco4)C3)C2)c1`, the Potency was > 20 µM (inactive).
As for `COc1ccc(C(=O)N2CCC3(CCCN(C)C3)CC2)cc1`, the figure is > 20 µM (inactive); as for `COc1cccc(Cn2c(=O)c(-c3cc(F)cc(F)c3)nc3cnc(N4CCOCC4)nc32)c1`, > 20 µM (inactive).
The same measure for `CC(C)CN1CCCC2(CCN(C(=O)c3cnccn3)CC2)C1`: > 20 µM (inactive).
For `O=C(Nc1cccc(F)c1)N1CC2(CCN(C(=O)c3csnn3)CC2)C1`, the Potency is > 20 µM (inactive).
As to `COc1ccc(-c2nc3cnc(N4CCN(C)CC4)nc3n(C3CC3)c2=O)cc1`, the Potency was > 20 µM (inactive).
As to `N#CCCn1c(=O)c(-c2ccccc2)nc2cnc(Oc3ccccc3)nc21`, the Potency is > 20 µM (inactive).
For `O=C(c1ccco1)N1CCC2(CCN(Cc3ccncc3)CC2)CC1`, the Potency was > 20 µM (inactive).
As for `CCNc1ncc2nc(-c3cccc(C#N)c3)c(=O)n(Cc3cccc(OC)c3)c2n1`, the figure is 17.7 µM (inactive); as for `COc1ccccc1CNc1nc(-c2ccccc2CN(C)C)nc2ccccc12`, > 20 µM (inactive).
The same measure for `CN1CCN(c2ncc3nc(-c4cn(C)c5ccccc45)c(=O)n(C[C@H]4CCCO4)c3n2)CC1`: > 20 µM (inactive); for `Cc1noc(C)c1C(=O)N1CCC[C@@]2(CCN(C(=O)NC(C)C)C2)C1`: > 20 µM (inactive).
As for `O=c1c(CCc2ccccc2)nc2cnc(N3CCOCC3)nc2n1-c1ccccc1`, the figure is > 20 µM (inactive); as for `CC(C)NC(=O)N1CCC2(CC1)CCN(S(=O)(=O)c1ccccc1)CC2`, > 20 µM (inactive); as for `Cc1nc2cnc(N(C)C)nc2n(CCC#N)c1=O`, > 20 µM (inactive).
With `CC(C)CN1CC[C@@]2(CCCN(C(=O)c3ccco3)C2)C1`, the Potency is > 20 µM (inactive).
